The whole screen tested about 150,000 compounds, of which about 1,000 (0.67%) were called active. Rule as the data show it: active = % elongation below about 90%; inactive = the rest, inconclusive results apart. The entries come from a sample that favours actives as a whole.
Molecular target: Genome polyprotein (Poliovirus type 1 (strain Mahoney)) (UniProt P03300)
Test: inhibitors of poliovirus polymerase RNA elongation – biochemical, fluorescence polarization, total intensity, primary screen (AID 588519); as to z-score: compound at 16.7 µg/mL
Conditions: stronger effect = lower value; for % elongation: compound at 16.7 µg/mL; for z-score: measured here: FP z-score
[1] = measured here: total intensity read-out

Chain of Genome polyprotein (Poliovirus type 1 (strain Mahoney)) (P03300 1749-2209 limits assumed): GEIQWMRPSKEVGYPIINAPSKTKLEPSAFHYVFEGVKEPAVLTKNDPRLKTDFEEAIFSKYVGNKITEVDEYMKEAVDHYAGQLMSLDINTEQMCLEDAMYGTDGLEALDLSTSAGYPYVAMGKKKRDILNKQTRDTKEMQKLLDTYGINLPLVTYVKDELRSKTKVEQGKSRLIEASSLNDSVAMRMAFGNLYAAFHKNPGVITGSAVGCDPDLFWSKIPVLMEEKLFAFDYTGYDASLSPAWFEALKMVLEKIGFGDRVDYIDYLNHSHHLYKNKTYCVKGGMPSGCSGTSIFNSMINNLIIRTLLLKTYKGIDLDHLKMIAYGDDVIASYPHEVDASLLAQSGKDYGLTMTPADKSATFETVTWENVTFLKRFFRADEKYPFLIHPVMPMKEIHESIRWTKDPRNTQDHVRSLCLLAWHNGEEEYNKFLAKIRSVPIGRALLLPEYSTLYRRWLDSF

SMILES	% elongation	z-score	% elongation [1] [%]
O=C(CCc1nc(CN2CCN(S(=O)(=O)c3ccc(F)cc3)CC2)no1)N1CCCCC1	109% (inactive)	0.3	112
COc1ccc(S(=O)(=O)N2CCC(C(=O)N3CCCC3)CC2)cc1OC	99% (inactive)	-0.6	100
O=C1c2ccccc2C(=O)N1CC1OCc2ccccc2CO1	103% (inactive)	0.3	110
Cc1ccc(NC(=S)Nc2ccc(C)cc2)cc1	76% (active)	-4.1	82
COc1nc(NCCO)nc(Nc2ccc(I)cc2C)n1	99% (inactive)	-1.2	94
CCN(CC(=O)Nc1ccc(S(=O)(=O)N2CCCC2)cc1)CC(=O)Nc1cccc(OC)c1	89% (active)	-1.2	88
COc1ccc(OCCCn2c(C3CC(=O)N(c4ccc(F)cc4)C3)nc3ccccc32)cc1 (centres undefined)	109% (inactive)	0.4	110
O=C(Cc1ccccc1)Nc1sc2c(c1C(=O)Nc1ccc(Br)cc1)CCC2	102% (inactive)	-0.1	106
Cc1cc(C)c(C(=O)COC(=O)c2ccc(N(C)C)cc2)c(C)c1	104% (inactive)	-0.3	97
CCOC(=O)c1c(NC(=O)c2cc(-c3ccc(Cl)cc3)on2)sc2c1CCCC2	84% (active)	-3	85
COc1ccc(Cl)cc1N(C)C(=O)c1cc2c(=O)oc3ccc(C)cc3c2s1	107% (inactive)	0.4	113
c1ccc2cc3cnccc3cc2c1	100% (inactive)	-0.3	102
COC(=O)C1=CN(CCc2ccccc2)C=C(C(=O)OC)C1C(=O)OC	107% (inactive)	0.6	108
CCOC(=O)c1c(NC(=O)COc2cc(C)ccc2C(C)C)sc(C)c1C	89% (active)	-2.6	88
O=C(CC12CC3CC(CC(C3)C1)C2)Nc1noc2ccccc12	101% (inactive)	-0.1	102
Cc1cc(Nc2ccc(Cl)cc2)c2ccccc2n1	92% (inactive)	-1	93
CCOc1ccccc1N(CC(=O)NC)S(C)(=O)=O	102% (inactive)	0.4	103
CCOC(=O)C1(C(=O)OCC)C(c2ccccc2)CC(=O)CC1c1ccccc1 (centres undefined)	99% (inactive)	-0.3	96
CC(C)(C)NC(=O)C1CCN(S(=O)(=O)c2ccccc2)CC1	101% (inactive)	0.1	103
CCc1c(C)sc(NC(=O)c2cccs2)c1C(N)=O	74% (active)	-2.8	79
CN(C)/C=N/N=C(\Cc1nc2ccccc2[nH]1)c1ccccc1	102% (inactive)	0.2	106
Cc1cc(=O)[nH]c(SC(C)C(=O)NC2CCCCC2)n1 (centres undefined)	99% (inactive)	-0.4	103
CCOc1ccccc1NC(=O)Cn1c2ncccc2c(=O)n1-c1ccc(C)c(C)c1	107% (inactive)	0	105
